These results are taken from PubChem BioAssay (NCATS).

Test [1] is described as follows: P-glycoprotein substrates identified in KB-8-5-11 adenocarcinoma cell line, qHTS therapeutic library screen (AID 1346987). Further: nearly all actives have a fitted effect of over 65% in size. The essentials:
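In this qHTS, P-gp-rich KB-8-5-11 cells received library compounds across a concentration range. Viability was quantified by luminescence after 72 h at 37 degree C.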

The nature of test [2]: Primary qHTS for inhibitors of nuclear receptor binding SET domain protein 2 (NSD2) in an RCH-ACV wild type WT cells (2C) (AID 1645877). Further: potency means the concentration at half of the fitted maximal effect; nearly all actives have a fitted effect of over 70% in size. A general note: In qHTS, concentration-response curves come from the screen itself.
For test [3], the target named is Glutathione peroxidase 1 (Homo sapiens) (UniProt P07203). Put plainly: Primary qHTS Assay for Inhibitors of Recombinant Selenoprotein Glutathione Peroxidase 1 (GPX1) (AID 1845191). Further: nearly all actives have a fitted effect of over 65% in size. In outline:
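GPX1 10 nM, GR 100 nM, GSH 1 mM, NADPH 0.5 mM, CHP 0.5 mM (final). 30-min cpd preincubation, RT. Ex340/Em450 read t=0, t=15 min.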

Test [4] has as its target Calcium and integrin-binding protein 1 (Homo sapiens) (UniProt Q99828). Put plainly: Primary qHTS for Identification of Calcium Integrin Binding Protein 1 (CIB1) Competitor (AID 1508620).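 Further: GST tagged CIB1 binding a fluorescein labelled alphaIIb integrin peptide tracer; top concentration of the series differs between compounds.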 In outline:
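Fluorescence polarization competition: CIB1-GST (1 uM final) preincubated with compound 15 min at room temperature, then FITC-labeled alphaIIb peptide (100 nM final) added for another 15 min. Polarization read at Ex 480/Em 540.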

Molecules are shown by their SMILES. Results filed as inconclusive are left out. Where a call stands in place of a potency, no number is given. Active and inactive are the calls of the source. The call rests on the fitted dose curve; in most records, active means well fitted curve in the direction sought with a large enough effect; inconclusive means small, poorly fitted or top-dose-only effect, or another doubt; inactive means no such curve, though single readings can be large; an effect the other way counts as inactive or inconclusive.

Glutathione peroxidase 1 (Homo sapiens), sequence (P07203 whole entry, looked up): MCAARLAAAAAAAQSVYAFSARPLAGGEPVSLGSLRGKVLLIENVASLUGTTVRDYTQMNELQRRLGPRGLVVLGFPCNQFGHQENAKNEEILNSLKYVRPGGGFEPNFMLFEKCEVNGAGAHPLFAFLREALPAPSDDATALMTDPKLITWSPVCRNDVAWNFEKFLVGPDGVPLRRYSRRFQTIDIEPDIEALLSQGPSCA
Calcium and integrin-binding protein 1 (Homo sapiens), sequence (Q99828 whole entry, looked up): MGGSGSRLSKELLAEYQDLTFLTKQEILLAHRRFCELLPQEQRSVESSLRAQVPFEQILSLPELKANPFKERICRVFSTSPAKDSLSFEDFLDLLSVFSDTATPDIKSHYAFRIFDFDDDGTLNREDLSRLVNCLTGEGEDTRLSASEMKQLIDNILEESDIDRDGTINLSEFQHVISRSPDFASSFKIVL

As to `Cn1c(CNc2cccc(C(=O)NCc3ccccc3C(F)(F)F)c2)nnc1-c1ccncc1`, the Potency result in test [1] and in test [3] was “inactive” in each case. In addition, the Potency in test [2] was 10.3 µM (active).
Take `Cc1ccc(NS(=O)(=O)c2cc3c(cc2N[C@@H](C)CO)NC(=O)CC3)cc1C`: the Potency entry in test [1] is “inactive”. Further, the outcome in test [4] was inactive.
